Screening results deposited in PubChem BioAssay by Broad Institute.
CASP6 VEID inh = blocks human caspase-6 cleavage activity. P55212. AID 686996. 350,000 tested, 0.53% active. purified caspase-6, Z-VEID-R110 cleavage fluorescence. inhibition, % at 12.5 µM;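 active = mean inhibition across replicates at least about 35%, with every replicate also reaching that limit, limit read from the data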
Target sequence (P55212 24-179 limits assumed): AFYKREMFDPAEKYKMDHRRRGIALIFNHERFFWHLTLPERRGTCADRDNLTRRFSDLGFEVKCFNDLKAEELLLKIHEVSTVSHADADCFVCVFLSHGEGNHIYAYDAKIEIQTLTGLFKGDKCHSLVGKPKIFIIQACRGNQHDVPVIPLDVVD
Target sequence (P55212 194-293 limits assumed): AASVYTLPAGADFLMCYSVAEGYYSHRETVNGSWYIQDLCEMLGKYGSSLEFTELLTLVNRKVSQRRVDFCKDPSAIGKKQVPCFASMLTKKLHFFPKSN
PfHsp90 set2 = inhibits growth of yeast expressing Plasmodium falciparum Hsp90; 310,000 tested, 0.32% active; S. cerevisiae expressing PfHsp90, BacTiter-Glo ATP, 48 h; yeast lacking PDR1 and PDR3 efflux regulators; inhibition, % at 9.4 µM; AID 504621;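 active = every replicate shows inhibition above about 80%, whatever the replicate mean, limit read from the data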
SIRT5 inh = inhibitors of human sirtuin-5 desuccinylase. AID 652115. Q9NXA8. Purified SirT5, succinyl-peptide AMC, trypsin-coupled fluorescence. 330,000 tested, 1.1% active. inhibition, % at 15 µM; in the data active = inhibition above about 15%
Target sequence (Q9NXA8 whole entry, looked up): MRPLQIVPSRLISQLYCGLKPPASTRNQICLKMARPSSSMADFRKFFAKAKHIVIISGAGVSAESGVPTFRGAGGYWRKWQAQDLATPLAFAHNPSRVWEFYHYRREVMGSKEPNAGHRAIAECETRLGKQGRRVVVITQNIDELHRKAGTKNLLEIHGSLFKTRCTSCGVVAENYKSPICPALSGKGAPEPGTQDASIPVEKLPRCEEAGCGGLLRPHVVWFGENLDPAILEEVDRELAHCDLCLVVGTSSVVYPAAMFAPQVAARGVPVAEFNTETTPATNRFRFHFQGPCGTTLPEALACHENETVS
NSD2 HMT inh = NSD2 (human) methyltransferase inhibition; O96028; NSD2 peptide methylation, AlphaScreen, 120 min; inhibition, % at 12.5 µM; 310,000 tested, 0.54% active; in the data active = inhibition above about 50%
ARNT-TACC3 inh = disruptors of human ARNT/TACC3 interaction; AlphaScreen His-ARNT PAS-B/GST-TACC3 binding, luminescence; TACC3 fragment carries E629A point mutation; 390,000 tested, 0.66% active; inhibition, % at 9.99 µM; Q9Y6A5; AID 623870;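 active = mean inhibition of replicates at least 50% and at least half of replicates each reaching 50%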
AlphaScreen art = AlphaScreen assay artifact in NSD2 counter-screen. shares compounds with NSD2 HMT inh. AlphaScreen artifact counterscreen, preloaded methylated H4 peptide. AC35, µM (titrated, usually from 10 µM). 1,500 tested, 9.4% active. AID 1053174; call rule not given here
Hits are given with their value; n = inactive; x = no result shown. Shown are actives, neighbours in structure and some others; about 2.1% of the full set was active somewhere.

SMILES	CASP6 VEID inh	PfHsp90 set2	SIRT5 inh	NSD2 HMT inh	ARNT-TACC3 inh	AlphaScreen art
CCOc1ccccc1N(CC(=O)NCCc1ccc(OC)c(OC)c1)S(=O)(=O)c1ccccc1	n	n	n	54.8	n	n
CCc1ccc(N(CC(=O)NCc2ccc3c(c2)OCO3)C(=O)c2csnn2)cc1	x	n	n	60.4	x	n
Cc1ccc(CN2C(=O)N/C(=C\c3cccn3-c3cccc(C(=O)O)c3)C2=O)cc1	60	n	n	59	n	n
CNCc1ccccc1Sc1ccc(OC)c(OC)c1	x	n	x	56.2	n	n
CN(C)c1ccc(NC2=C(Cl)C(=O)c3ccccc3C2=O)cc1	n	n	n	58	53	8.8µM
O=C(c1ccc(F)cc1)N1CC(=O)N2[C@H](C1)[C@@H](c1ccc(C#CCC3CCCC3)cc1)[C@@H]2CO	n	x	n	x	x	x
Cc1c(-c2ccc(Cl)cc2)oc(=O)c2c(N)n(-c3ccccc3)nc12	x	n	x	n	n	x
Cc1c(C(=O)NC(C)C)oc2c1-c1[nH]ncc1CC2	x	n	x	54.7	n	n
CN(C)CCNc1nc(-c2ccco2)c2c(c1C#N)CC(C)(C)OC2	x	n	x	126.7	n	n
Cc1c(N=C2C=CC(=O)c3ccccc32)c(=O)n(-c2ccccc2)n1C	n	n	n	88.7	n	n
CCC(=O)N1CC(=O)N2[C@H](C1)[C@@H](c1ccc(-c3ccccc3F)cc1)[C@@H]2CO	x	x	n	x	x	x
CCNC(=O)Nc1ccc2c(c1)C(=O)N(C)[C@@H]1CC[C@H](CC(=O)NCc3ccc(F)cc3)O[C@H]1CO2	n	x	n	x	n	x
CC(C)C1Nc2ccc(C(=O)O)cc2C2C=CCC21 (stereo unspecified)	n	n	23	58	n	n
COc1cccc(/C=N/NC(=O)C(=O)N2CCCC2)c1OC	x	n	x	n	n	x
CCCC(=O)N1CCC2(CC1)CN(C(=O)CC)[C@@H](CO)c1c2c2ccc(OC)cc2n1C	n	x	n	x	x	x
O=C([C@@H]1[C@@H](CO)[C@@H]2Cn3c(ccc(-c4ccncc4)c3=O)[C@@H]2N1CCC(F)(F)F)N1CCCCC1	n	x	n	x	n	x
N#Cc1ccccc1CN1C(=O)S/C(=C/c2cccn2-c2ccc(C(=O)O)cc2)C1=O	x	n	x	x	n	x
CC[n+]1c(/C=C/Nc2ccccc2)oc2ccccc21	x	n	x	80.7	n	n
COc1cc(NC(=O)c2[nH]c(C)c(C(C)=O)c2C)cc(OC)c1OC	n	n	n	121	n	n
CCN(CC)C(=O)COc1ccc2oc(C)c(C(=O)OC(C)C)c2c1	x	n	x	114.4	x	n
CC(=O)Nc1ccc(S(=O)(=O)/N=C2/NC(=O)/C(=C\c3ccco3)S2)cc1	64.7	n	15.3	54.7	x	n
Cc1cnc(C2OCCO2)c2cccc(N)c12	59.8	x	n	156.0	x	n
COc1cnn(-c2ccc(C)cc2)c(=O)c1SCc1ccccc1	x	n	x	n	n	x
O=C(OCc1cccc2ccccc12)C1CC(=O)N(c2ccccc2)C1 (stereo unspecified)	n	n	n	79	n	n
S=C(NCc1ccccc1)N1CCn2cccc2C1c1ccncc1 (stereo unspecified)	n	x	n	n	n	x
SMILES	CASP6 VEID inh	PfHsp90 set2	SIRT5 inh	NSD2 HMT inh	ARNT-TACC3 inh	AlphaScreen art
Cc1ccc(/C=C2/SC(=O)NC2=S)o1	x	n	x	176.8	n	n
C/C(=C\C(=O)c1cccnc1)Nc1ccc(O)cc1	x	n	x	77.7	n	n
COc1cccc(CN2C(=O)C(C)N(C(=O)c3c(F)cccc3F)c3ccccc32)c1 (stereo unspecified)	n	n	n	104.2	n	n
Cc1ccc(S(=O)(=O)/N=C2/NC(=O)/C(=C\c3ccccc3)S2)cc1	n	n	n	n	x	x
C=CC[n+]1c(-c2ccc(Cl)cc2Cl)csc1Nc1c(C)n(C)n(-c2ccccc2)c1=O	n	n	n	50.7	n	n
Cn1cc(-c2ccccc2C(N)=O)c(=O)c2ccccc21	n	x	n	55.8	n	n
CC(=O)NC1=NN(C(C)=O)C(C)(c2ccc(Br)cc2)S1 (stereo unspecified)	n	n	n	n	n	x
O=c1c(C=NCCCO)c(-c2ccccc2)[nH]n1-c1nc2ccccc2s1	n	n	x	n	n	x
O=C1C=C(N(CCO)Cc2ccccc2)c2ccccc2C1=O	x	n	x	75.9	n	n
COCCNC(=O)C[C@H]1C[C@H]2c3cc(NC(=O)CC4CC4)ccc3O[C@H]2[C@@H](CO)O1	n	x	n	x	n	x
CCCNC(=O)C[C@H]1CC[C@H]2[C@@H](COc3ccc(NC(=O)c4ccc(OC)cc4)cc3C(=O)N2C)O1	x	x	x	x	n	x
Oc1ccc2ccccc2c1C=Nc1ccccc1Br	n	n	n	n	n	x
S=C(Nc1ccc2nsnc2c1)N1CCCC1	46.9	n	n	141.0	n	n
COc1ccc(NC(=O)Nc2cccc3c2O[C@H](CN(C)C(=O)Nc2ccc4c(c2)OCO4)[C@H](C)CN([C@@H](C)CO)C3=O)cc1	n	x	n	x	n	x
CCOC(=O)C1=C(COC(=O)/C=C/c2ccc(OC)cc2)NC(=O)NC1C (stereo unspecified)	n	x	n	n	n	x
COc1ccc(-c2cc(C(F)(F)F)n3nc(C(=O)N4CCN5CCCC5C4)cc3n2)cc1OC (stereo unspecified)	n	n	n	n	n	x
C[C@H](CO)N1C[C@H](C)[C@@H](CN(C)C(=O)NC2CCCCC2)OCCCC[C@H](C)Oc2ccc(NS(=O)(=O)c3cccs3)cc2C1=O	n	x	n	x	n	x
CCN1C(=O)c2ccccc2S(=O)(=O)c2ccc(C(=O)NC(C)C)cc21	n	n	n	51.6	n	n
Cc1cc(SCC(=O)Nc2cccnc2Cl)nc2ccccc12	n	n	n	65	n	n
CC(C)C(=O)NN(C(=O)c1ccccc1)c1ccccc1	n	n	n	n	n	x
CN(C)C(=O)c1cccc(-c2ccccc2[C@@H]2[C@@H](CO)N(C(=O)C3CCC3)[C@H]2C#N)c1	n	x	n	x	x	x
C[C@@H]1CCCCO[C@H](CN(C)C(=O)Nc2ccc3c(c2)OCO3)[C@H](C)CN([C@@H](C)CO)C(=O)c2cc(N(C)C)ccc2O1	n	x	n	x	x	x
N#C/C(=C\c1ccc(N2CCOCC2)o1)C(=O)NCC1CCCO1 (stereo unspecified)	n	n	n	n	n	x
Cc1cc(C)nc(SC2CC(=O)N(c3ccc(Br)cc3)C2=O)n1 (stereo unspecified)	n	n	n	n	n	x
Cc1ccc(-c2cc(C(F)(F)F)n3nc(C(=O)N4CCN5CCCC5C4)cc3n2)cc1 (stereo unspecified)	n	n	n	75.0	n	n
O=C1C(=O)c2cccnc2-c2ncccc21	61.0	x	n	144.8	x	n
CC1(C)Cc2sc3c(=O)[nH]c(=S)[nH]c3c2CO1	n	n	n	74.6	n	n
CN1C(=O)C(=O)/C(=C(/O)c2ccccc2)C1c1ccccc1 (stereo unspecified)	n	n	n	58.9	n	n
